# B2AR arrestin ag – ADRB2 beta-arrestin recruitment; P07550; HTLA Tango cells, beta-arrestin recruitment, luciferase luminescence, 18 h; Potency, µM (highest dose often 46.1 µM), actives largely listed as activators; 44,000 tested, under 10 active
# Target sequence (P07550 whole entry, looked up): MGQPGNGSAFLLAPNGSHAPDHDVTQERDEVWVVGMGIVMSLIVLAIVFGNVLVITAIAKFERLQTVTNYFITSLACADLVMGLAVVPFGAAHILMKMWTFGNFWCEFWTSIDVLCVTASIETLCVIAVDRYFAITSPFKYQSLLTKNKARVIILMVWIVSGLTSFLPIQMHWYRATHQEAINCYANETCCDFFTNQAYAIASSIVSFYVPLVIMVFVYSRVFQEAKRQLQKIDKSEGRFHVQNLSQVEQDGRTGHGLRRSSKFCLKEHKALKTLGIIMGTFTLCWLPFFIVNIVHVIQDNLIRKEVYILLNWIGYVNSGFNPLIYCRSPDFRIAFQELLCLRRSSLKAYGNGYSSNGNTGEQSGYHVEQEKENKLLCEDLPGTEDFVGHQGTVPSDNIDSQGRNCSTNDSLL
#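 Tango cells expressing recombinant beta2-AR and beta-arrestin were treated with compounds (up to 46 microM titration) in DMEM with 1% FBS for 18 hr at 37 degrees C. Beta-arrestin recruitment drove tTA-dependent luciferase, read by luminescence; curves were fitted and classed.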
# DRV1 agonist – GPR32 (DRV1) agonism, beta-arrestin recruitment; O75388; CHO-K1 GPR32 beta-arrestin PathHunter luminescence, 90 min; zero percent set by DMSO-only wells; activation, % at 76.9 µM; actives 2.5% (n = 48,000); AID 1346428;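 active means activation of at least 60% and not above a set upper limit, about 1 call in 100 departs from these limits; inconclusive means activation of 40% to 60%, or above that upper limit; inactive means activation under 40%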
#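 Agonism was scored as beta-arrestin recruitment to ProLink-fused GPR32 in stably transfected CHO-K1 cells, giving a chemiluminescent beta-Gal signal; compounds were incubated 90 min at 37 °C.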
# PTAP-TSG101 blk – TSG101-PTAP interaction inhibition, HIV-1 budding; Q99816; Fluorescence polarization, FITC-PTAP peptide/Tsg101, 20 min; Potency, µM (highest dose often 115 µM), most hits filed as inhibitors; 44,000 tested, under 10 active; AID 1347069
#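 qHTS FP binding, 20 min r.t.: 10 uM Tsg101 domain + 50 nM FITC-PTAP peptide, pH 7.5 HEPES buffer with TCEP and EDTA.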
# HTT prom inh – inhibitors of huntingtin promoter activity; HEK293 HTT promoter firefly luciferase reporter, 24 h; Potency, µM (top dose mostly 57.5 µM), hits mostly inhibitors; actives 0.93% (n = 48,000); further: nearly all actives have a fitted effect of over 50% in size
#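 Firefly luciferase readout (Dual-Glo, 10 min RT) after 24 h, 37 °C compound exposure (final up to 57.5 uM) of HEK293 reporter cells cultured 24 h beforehand; PTC124 at 50 uM final as control inhibitor; activity scaled vehicle 0%, zero RLU -100%.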
# HTT-AS promoter – activators of huntingtin-antisense promoter activity | AID 1508624 | HEK293 HTT-AS promoter firefly luciferase reporter, 24 h; response scale: percent change from vehicle, -100% = no light | actives 0.24% (n = 48,000) | Potency, µM (series often up to 57.5 µM), hits mostly activators; further: nearly all actives have a fitted effect of over 55% in size
#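 HEK293 luciferase promoter-reporter cells (2,500/well) plated 24 h, then compounds added at up to 57.5 uM final for 24 h at 37 °C. Firefly luminescence by Dual-Glo, normalized to vehicle (0%) and zero RLU (-100%).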
# GALK inhibitor – inhibits human galactokinase. recombinant GALK, Kinase-Glo ATP luminescence, 1 h. P51570. 44,000 tested, under 10 active. Potency, µM (titrated, usually from 57.5 µM), actives largely listed as inhibitors
#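 Human GALK (5 nM) was incubated with 35 uM ATP and 100 uM galactose in 20 mM HEPES pH 8.0 with MgCl2, NaCl, DTT and BSA for 1 h at room temperature. Remaining ATP was measured by Kinase-Glo Plus luminescence.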
# Hits are given with their value; i = inactive; ? = inconclusive; nt = no result given; ! = repeats disagree; [ ] = dose if it differs, or a comment. In the library only some 3.7% were active in any assay of this set; here they are far more common. Unless noted, the call rests on the fitted dose curve; in most records, active means well fitted curve in the direction sought with a large enough effect; inconclusive means small, poorly fitted or top-dose-only effect, or another doubt; inactive means no such curve, though single readings can be large; an effect the other way counts as inactive or inconclusive.
SMILES,B2AR arrestin ag,DRV1 agonist,PTAP-TSG101 blk,HTT prom inh,HTT-AS promoter,GALK inhibitor
CCCCOC(=O)c1ccc(NC(=O)c2ccc3c(c2)CCCN3S(C)(=O)=O)cc1,i,i,i,5µM,i,i
CCOc1ccc(CNC(=O)C2CCN(c3nnc(-n4c(C)ccc4C)s3)CC2)cc1,i,i,i,14µM,i,i
CC(C=CC1=C(C)CCCC1(C)C)=CC=CC(C)=CC(=O)O,nt,nt,nt,?,i,nt
CCC[C@@H](NC(=O)[C@@H]1[C@H]2CCC[C@@H]2CN1C(=O)[C@@H](NC(=O)[C@@H](NC(=O)c1cnccn1)C1CCCCC1)C(C)(C)C)C(=O)C(=O)NC1CC1,nt,nt,nt,?,i,nt
CC1=C(c2ccc(C(C)C)cc2)S(=O)(=O)N=C1N1CCC(C(=O)NCCc2ccco2)CC1,i,64,i,?,i,i
Cc1cccc(N2CCN(C(=O)CCNS(=O)(=O)c3ccc4c(c3)CCN4C(=O)C3CC3)CC2C)c1 (stereo not drawn),i,?,i,?,i,i
COc1cc(C2c3c(-c4c(C)cc(C)cc4O)n[nH]c3C(=O)N2CCO)cc(OC)c1OC (stereo not drawn),i,?,i,i,i,i
CC(=O)Nc1ccc(NC(=O)c2nc(SCc3ccccc3C)ncc2Cl)cc1,i,65,i,i,i,i
Cc1c(NC(=O)OC[C@@H]2COCCN2)cn2ncnc(Nc3ccc4c(cnn4Cc4cccc(F)c4)c3)c12,nt,nt,nt,i,i,nt
CCOc1ccccc1NC(=O)CSc1nc2ccccc2nc1Cc1ccc(C)cc1,i,71,i,i,i,?
CC(C)n1cnc2c(NCCc3ccc(O)cc3)nc(-c3csc4ccccc34)nc21,nt,nt,nt,?,i,nt
CCCCCn1c(=O)[nH]c2cc(C(=O)N3CCN(c4cccc(C)c4)C(C)C3)ccc2c1=O (stereo not drawn),i,104,i,?,i,i
Cc1cc(C2CCCCC2)n(O)c(=O)c1,nt,77,nt,?,i,nt
CCn1nnc2cc(C(=O)Nc3cccc(Cl)c3)ccc21,i,i,i,i,?,i
COc1ccc(CC(=O)NCCc2sc(-c3cccc(F)c3)nc2C)cc1,i,98,i,?,i,i
CC1=C(c2ccc(C(C)C)cc2)S(=O)(=O)N=C1N1CCC(C(=O)Nc2ccc(C)cc2)CC1,i,?,i,i,i,i
Cc1ccc(-n2ncc3c(NC4CCCC4)ncnc32)cc1,i,112,i,?,i,i
O=C1CC(c2ccc(Cl)cc2)Sc2nc(-c3ccc(F)cc3)nn21 (stereo not drawn),i,119,i,i[11.5 µM],i,i
Cc1ccn2c(Nc3ccc4c(c3)OCCO4)c(-c3ccc(Cl)s3)nc2c1,i,i,i,i,?,i
CCc1ccc(NC(=O)C2CCCN(S(=O)(=O)c3cccc4nonc34)C2)cc1 (stereo not drawn),i,89.0,i,i,i,i
CCOC(=O)c1ccc(N2C(=O)c3n[nH]c(-c4ccco4)c3C2c2ccc(OCC)cc2)cc1 (stereo not drawn),i,i,i,20µM,i,i
COc1cccc(CNc2nccn(-c3cc(C)cc(C)c3)c2=O)c1,i,63,i,?,i,i
C=C1C(=CC=C2CCC[C@]3(C)[C@@H]([C@H](C)CCCC(C)(C)O)CC[C@@H]23)C[C@@H](O)C[C@@H]1O,nt,nt,nt,i,i,nt
O=C(NCCCNc1nc(Nc2cccc(NC(=O)N3CCCC3)c2)ncc1I)c1cccs1,nt,nt,nt,?,i,nt
CCN(CC)c1ccc(NC(=O)c2cccn2-c2nnc(N3CCCCC3)s2)c(C)c1,i,76,i,?,i,i
Cc1cccc(C(=O)NCCc2sc(-c3ccccc3)nc2C)c1,i,78,i,i,i,i
CCNC(=O)[C@@H]1CCCN1C(=O)[C@H](CCCN=C(N)N)NC(=O)[C@H](CC(C)C)NC(=O)CNC(=O)[C@H](Cc1ccc(O)cc1)NC(=O)[C@H](CO)NC(=O)[C@H](Cc1c[nH]c2ccccc12)NC(=O)[C@H](Cc1cnc[nH]1)NC(=O)[C@@H]1CCC(=O)N1,nt,i,nt,i,i,nt
O=C(Cn1c(=O)oc2cc(S(=O)(=O)NCc3ccccc3)ccc21)Nc1cccc(F)c1,i,67,i,i,i,i

# Screening results from PubChem.
